Many of the other results were omitted from the sample, so hits are more common in it than they were.
GluA2 TARP mod – modulators of GluA2-stargazin AMPA receptor complexes, primary screen, cell-based, membrane potential dye; Voltage-dependent calcium channel gamma-2 subunit (Mus musculus) + Glutamate receptor 2 …; HEK293 GluA2+stargazin, membrane potential dye (FDSS), glutamate EC50; hits were called plate by plate, in both directions; calls only at 30 µM; 40,000 compounds, 3.5% hits; AID 1259245, 2017;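 active = any of four per-well response measures lying three or more SD from its plate-wide compound average, in either direction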
GIRK2 activator – activators of NPY4-receptor-primed GIRK2 channels, summary, cell-based, HEK293, thallium flux; G protein-activated inward rectifier potassium channel 2 (Homo sapiens), P48051; HEK293 GIRK2/NPY4 cells, thallium flux fluorescence; activation (% efficacy), % for hits at 37.5 µM; 34,000 tested, under 10 active;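 active = primary screen hit, no activity in plain HEK293 cells, and in GIRK2-only cells above 5% efficacy rising with concentration; inactive = the rest, including fluorescent compounds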;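 also: efficacy is normalized control-subtracted fluorescence 15 s after thallium addition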
Target sequence (P48051 whole entry, looked up): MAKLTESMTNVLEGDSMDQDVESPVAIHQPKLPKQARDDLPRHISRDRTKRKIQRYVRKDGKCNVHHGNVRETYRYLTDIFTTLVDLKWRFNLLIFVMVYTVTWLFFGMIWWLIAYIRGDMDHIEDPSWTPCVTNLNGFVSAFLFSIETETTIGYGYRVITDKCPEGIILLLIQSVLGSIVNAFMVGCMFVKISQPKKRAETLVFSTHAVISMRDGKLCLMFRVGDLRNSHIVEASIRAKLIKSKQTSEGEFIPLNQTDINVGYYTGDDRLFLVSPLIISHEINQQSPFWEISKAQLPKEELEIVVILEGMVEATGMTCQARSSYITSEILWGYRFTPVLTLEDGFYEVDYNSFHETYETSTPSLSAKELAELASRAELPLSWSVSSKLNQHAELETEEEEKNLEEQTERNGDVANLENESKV
Calls only; i = inactive; nt = not tested or not shown; + = active, no number.

SMILES	GluA2 TARP mod	GIRK2 activator
Cc1ccc(NC(=O)NCC2CCN(C(=O)Oc3ccccc3)CC2)cc1C	+	i
CCS(=O)(=O)c1ccc(CC(=O)Nc2ccc(Cl)cc2C(=O)c2ccccc2)cc1	i	nt
COc1cccc(/C=C2\Oc3cc(OC(=O)N(C)C)ccc3C2=O)c1	i	nt
c1ccc(CC2CNCCO2)cc1 (stereo unspecified)	i	i
c1csc(CCNC2CC2)c1	i	i
c1nc(N2CCNCC2)c2cn[nH]c2n1	+	i

Compound activity from PubChem BioAssay.
